Screening data: PubChem, Sanford-Burnham Center for Chemical Genomics
CYP2C19 act = human CYP2C19 activators, primary screen, biochemical, luminescence; recombinant CYP2C19, luciferin-H EGE luminescence; hits give high values; 0 = fully inhibited enzyme, 1 = untreated enzyme; activation factor at 5 µM; 96,000 tested, under 10 active; AID 1025, 2008;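 active = activation factor of at least 2 at 5 µM in the primary screen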;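 also: 0 = wells with 2.5 mM tranylcypromine and 1 = vehicle-only wells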
Target sequence (P33261 whole entry, looked up): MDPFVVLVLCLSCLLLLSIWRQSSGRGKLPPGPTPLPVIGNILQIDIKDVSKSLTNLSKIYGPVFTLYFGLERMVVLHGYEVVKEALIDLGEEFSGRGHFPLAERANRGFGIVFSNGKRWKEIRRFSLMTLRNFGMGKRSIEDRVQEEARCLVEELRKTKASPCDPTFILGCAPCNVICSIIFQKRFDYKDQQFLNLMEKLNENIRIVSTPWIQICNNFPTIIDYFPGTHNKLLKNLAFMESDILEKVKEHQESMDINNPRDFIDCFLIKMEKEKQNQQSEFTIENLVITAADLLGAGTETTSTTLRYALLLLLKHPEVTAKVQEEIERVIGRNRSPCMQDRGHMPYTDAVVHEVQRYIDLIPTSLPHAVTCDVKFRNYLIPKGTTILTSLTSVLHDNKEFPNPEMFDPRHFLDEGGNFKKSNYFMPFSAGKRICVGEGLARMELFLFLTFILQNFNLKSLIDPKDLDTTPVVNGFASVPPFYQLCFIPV
CYP2C9 inh = blockers of cytochrome P450 2C9 activity – biochemical, luminescence, ADME assay, primary screen | P11712 | CYP2C9 Supersomes, luciferin-H conversion | inhibition, % at 5 µM | actives 20% (n = 96,000) | AID 777, 2007;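 active = blocking of liver enzyme CYP2C9 beyond about 50% at 5 µM, limit read from the data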
CYP2C19 inh = blockers of cytochrome P450 2C19 activity – biochemical, luminescence, ADME assay, primary screen. actives 21% (n = 96,000). inhibition, % at 5 µM. AID 778, 2007. CYP2C19 Supersomes, luciferin-H EGE luminescence, 30 min;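 active = CYP2C19 inhibition above a set limit at 5 µM in the primary screen, cut at about 50% in these data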;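 also: plate controls were negative control wells for no effect and 2.5 mM tranylcypromine positive control for full effect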
PTK2B oligo ant = antagonists of Pyk2 self-association, primary screen, Q293 cells, FERM NanoBiT luminescence, HTS; Protein-tyrosine kinase 2-beta (Homo sapiens), Q14289; hits give low values; z-score (the deposit names both 25 µM and 10 µM); actives 0.83% (n = 99,000); AID 1347419, 2020;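 active = Z-score of -3 or lower, scaled per plate to the spread of control and sample wells; inactive = z-score above -3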;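 also: negative z-score means lost luminescence so less FERM oligomerization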
CYP2C9 act = human CYP2C9 activators, primary screen, biochemical, luminescence; Cytochrome P450 2C9 (Homo sapiens), P11712; recombinant CYP2C9, luciferin-H conversion; hits give high values; factor 1 = untreated enzyme, 0 = blocked; activation factor at 5 µM; actives 1.4% (n = 96,000); AID 1024, 2008;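 active = activation factor of 2 or more for CYP2C9 at a 5 µM dose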;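 also: 0 = sulfaphenazole-blocked wells and 1 = vehicle-only wells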
The depositor's hits bear a star; · = no result shown. A selection: hits, their analogues and other compounds. The true share with any hit is near 28%.

SMILES	CYP2C19 act	CYP2C9 inh	CYP2C19 inh	PTK2B oligo ant	CYP2C9 act
O=C1CC(Sc2nnnn2-c2ccccc2)C(=O)N1c1cccc(Cl)c1 (stereo not drawn)	0.7	34	27	-0.02	0.7
CCc1nnc(NC(=O)CSc2nnc(-c3ccco3)n2C)s1	0.9	12	9	1.3	0.9
COc1ccc(OCC(O)CN2C(=O)NC(C)(C)C2=O)cc1 (stereo not drawn)	·	·	·	0.43	·
CSCCC(NC(=O)c1ccc(C)o1)C(=O)O (stereo not drawn)	1	0	0	0.78	1
COC(=O)C1=C(C)NC(=O)CC1c1ccccc1F (stereo not drawn)	0.7	32	26	-0.05	0.7
O=C(NC1CCCC1)C(Cc1ccccc1)n1cccc1 (stereo not drawn)	0.8	35	24	·	0.6
O=C(c1ccc(F)cc1)C1CCN(C(=O)NCc2ccccc2)CC1	0.9	19	7	0.56	0.8
Cc1cc(O)c(/C=N/Nc2ccccc2Cl)c(=O)o1	0.7	27	30	-0.69	0.7
CC(=O)c1c(C)[nH]c(C(=O)NCCc2cccc(C)c2)c1C	0.6	34	38	0.3	0.7
CCCCC1(C)OC(=O)C(=Cc2ccc(N(CC)CC)cc2)C(=O)O1 (stereo not drawn)	0.5	4	54*	-0.59	1
CCOc1nc(-c2ccccc2)ccc1-c1noc(COc2ccccc2)n1	0.4	80*	60*	0.36	0.2
CCOc1ccc(OCC)c(NC(=O)C2CCCN(c3ncccn3)C2)c1 (stereo not drawn)	0.4	38	60*	-0.6	0.6
Cc1ccc(S(=O)(=O)Nc2cc(C(=O)Nc3cc(C)cc(C)c3)ccc2Cl)cc1	0.4	80*	57*	-0.38	0.2
Cc1cc(Cl)c(S(=O)(=O)N2CCCCCC2)cc1OCC(=O)NC1CCCCC1	0.1	89*	90*	0.99	0.1
CCOc1ccc(C(=O)/C=C/c2ccccc2C(F)(F)F)cc1	0.8	-27	16	-0.71	1.3
O=C(Nc1cccc(-c2nnc(-c3ccco3)o2)c1)C(c1ccccc1)c1ccccc1	0.2	98*	83*	-1.2	0
COc1cc(OC)cc(C(C)=O)c1	1	5	-2	0.28	0.9
CCCCc1noc2c1/C(=N\O)CC(c1ccccc1)C2 (stereo not drawn)	0.5	77*	48	-1.3	0.2
COc1ccccc1Cn1c(CCCO)nc2ccccc21	0.2	65*	84*	-0.26	0.3
N#Cc1c2n(c3c(=O)n(Cc4ccc(Cl)cc4)cnc13)CCCC2	0	62*	100*	-3.5*	0.4
COc1cc(C)c2occ(/C(C)=N\O)c2c1	0.9	12	15	4.6	0.9
O=c1c2ccccc2nc(-c2ccc(Cl)cc2)n1C1CCS(=O)(=O)C1 (stereo not drawn)	·	·	·	2.9	·
S=c1sc2c(N3CCN(Cc4ccccc4)CC3)ncnc2n1-c1ccccc1	0.6	60*	38	-1.7	0.4
CC(C)COc1ccc(CNC(=S)N/N=C/c2ccc([N+](=O)[O-])cc2)cc1	0.8	80*	18	-0.12	0.2
COC(=O)c1cccc(NS(=O)(=O)c2ccc(OC)cc2)c1C	·	·	·	1.7	·
SMILES	CYP2C19 act	CYP2C9 inh	CYP2C19 inh	PTK2B oligo ant	CYP2C9 act
CC1CC(N(C(=O)c2ccc(Cl)cc2)c2ccccc2)c2ccccc2N1C(=O)c1ccco1 (stereo not drawn)	0.1	97*	91*	-2.5	0
Cc1c(Cl)cccc1NC(=O)c1cc(C2CC2)on1	0.2	-20	84*	·	1.2
Cc1c(Br)cc(C(=O)NC2CCCCC2)c(C)c1C	1.1	-36	-8	1.1	1.4
CC(=O)Nc1cccc(C(=O)/C=C/c2ccco2)c1	0.5	-126	47	0.05	2.3*
O=C(NC1=NCCS1)C1COc2ccccc2O1 (stereo not drawn)	0.9	23	8	0.11	0.8
O=C(CSc1nnc(-c2ccc3c(c2)OCO3)n1-c1ccccc1)c1ccc(Cl)cc1	·	·	·	0.6	·
CCCC(C)NC(=O)c1ccc(F)cc1 (stereo not drawn)	1.1	-20	-5	1.2	1.2
CC(C)CN(Cc1c(O)ccc2c3c(c(=O)oc12)CCC3)CC(C)C	0.9	34	11	0.42	0.7
N=c1c(C(=O)NCc2ccc(F)cc2)cc2c(=O)n3ccccc3nc2n1Cc1cccnc1	0.9	20	7	-0.86	0.8
CCN(CC)c1ccc(NC(=O)c2cccnc2)cc1	0.6	22	36	1.4	0.8
Cc1ccc(NC(=O)/C=C/c2cccs2)c([N+](=O)[O-])c1	1.2	-8	-16	-0.25	1.1
CC(=O)C1=C(O)CCC1=N	1	2	0	0.01	1
COc1ccccc1N1CCN(C(c2cc3cc(C)ccc3[nH]c2=O)c2nnnn2C2CCCC2)CC1 (stereo not drawn)	0.8	-18	24	0.55	1.2
COc1ccc2[nH]c(=O)c(COC(=O)c3ccco3)cc2c1	0.9	8	13	-0.45	0.9
CCN(CC)S(=O)(=O)c1ccc(C(=O)N2CCCCC2)cc1	0.8	70*	18	0.21	0.3
Cc1noc(C)c1CSc1nnc2ccccn12	0.8	10	22	1.4	0.9
O=C(Nc1nc(-c2cccs2)cs1)c1cccc(S(=O)(=O)N2CCCCC2)c1	0.5	84*	51*	-1.2	0.2
C#CCSc1nnc(CSc2nc3ccccc3s2)n1-c1ccccc1	0.1	99*	85*	-0.63	0
Cc1cc2oc(C(=O)NCc3ccncc3)c(C)c2cc1C	0	97*	98*	·	0
O=C(c1ccc([N+](=O)[O-])cc1)N(Cc1ccc(Cl)cc1Cl)N1C(=O)CCCC1=O	0.4	20	64*	0.33	0.8
Cc1ccccc1-n1c(C)nnc1SCC(=O)N1CC(=O)Nc2ccccc21	0.3	-15	70*	1.2	1.1
OC(Cn1ccnc1)c1ccc(Cl)cc1Cl (stereo not drawn)	0	95*	99*	0.69	0.1
O=C(c1ccc2nc(N3CCCCC3)sc2c1)N1CCN(Cc2ccc3c(c2)OCO3)CC1	0.1	83*	89*	·	0.2
CC1=CC(C)(C)N2C(=O)C3(SCC(=O)N3c3ccc(F)cc3)c3cc(C)cc1c32 (stereo not drawn)	0.5	63*	48	-2.5	0.4
